# According to PubChem BioAssay (NCATS):
# Results filed as inconclusive are left out. Active and inactive are the calls of the source. Calls follow the shape of the dose curve; as a rule, active = well fitted cell-killing curve with a large enough effect; inconclusive = small, poorly fitted or top-dose-only effect; inactive = flat fitted curve, though single readings scatter.
# Assay: MultiTox-Fluor Cytotoxicity Assay - LYMP1-001 - Live Cells (AID 947)
# Conditions: LYMP1-001 lymphoblastoid cells, live-cell protease fluorescence viability; series mostly up to 92.2 µM
# Description: NIH Chemical Genomics Center [NCGC]
# NIH Molecular Libraries Screening Centers Network [MLSCN]
# National Institutes of Environmental Health Sciences [NIEHS]
# National Toxicology Program [NTP]
# We have developed a 1536-well cell-based assay for quantitative high throughput screening (qHTS) against a number of cell lines to determine in vitro cytotoxicity of small molecules. This particular assay uses a human lymphoblastoid cell line (LYMP1-001) purchased from Coriell Institute.
# NCGC Assay Protocol Summary:
# The MultiTox-Fluor Cytotoxicity Assay (Promega) is a homogeneous method to simultaneously measure the relative number of live and dead cells in culture by detecting changes in cell membrane integrity. There are two fluorogenic peptide substrates in the assay reagent. Viable cells are determined when the cell-permeant substrate (GF-AFC) enters the cell and is cleaved by protease from live cells resulting in liberated fluorophore. This live-cell protease activity restricted to viable cells is proportional to cell number. The dead cells are determined by using fluorogenic cell-impermeant peptide substrate (bis-AAF-R110) which cleaved by dead cell proteases leaking from damaged cell membrane.
# Using the MultiTox-Fluor Cytotoxicity Assay, the relative number of live cells was measured in the lymphoblastoid cell line with complete culture medium following compound treatment for 16 hours. The assay was performed in opaque black Kalypsys 1536-well plates. In the screen, tetraoctylammonium bromide was used as positive control. Library compounds were measured for their ability to cause acute toxicity in the cell line, as reflected by a decrease in live cell protease activity, in a concentration-dependent manner. […] AC50 values were determined from concentration-response data modeled with the standard Hill equation.
# qHTS protocol for MultiTox-Fluor Cytotoxicity assay
# [Step] [Parameter] [Value] [Description]
# 1. Reagent; 5 uL; 2500 lymphoblastoid cells/well
# 2. Time; 5 hr; 37 C incubation
# 4. Controls; 23 nL; Tetraoctylammonium bromide 6.4pM to 92 uM
# 5. Time; 16 hr; 37 C incubation
# 6. Reagent; 5 uL; MuliTox-Fluor Assay reagent
# 7. Time; 60 min; Room Temperature
# 8. Detection; live-cell fluorescence (Ex/Em=405/510); EnVision plate reader
# Keywords: cell viability, cytotoxicity, lymphoblastoid cell line, fluorescence, NTPHTS, NTPHTS_NCGC, NIEHS, EPA, DSSTox, MLSMR, MLSCN, NIH Roadmap, qHTS, NCGC
row,Structure (SMILES),outcome
1,ClCc1ccccn1,inactive
2,Nc1ccc([N+](=O)[O-])cc1N,inactive
3,CC12CC1(C)C(=O)N(c1cc(Cl)cc(Cl)c1)C2=O (stereo not given),inactive
4,COP(=S)(OC)SCn1nnc2ccccc2c1=O,inactive
5,COc1c(C(C)(C)C)cc([N+](=O)[O-])c(C)c1[N+](=O)[O-],inactive
6,O=c1ccc(=O)[nH][nH]1,inactive
7,CC(C)[N+](=O)[O-],inactive
8,CCOC(=O)CBr,inactive
9,c1ccc(NNc2ccccc2)cc1,inactive
10,CC(C)(C)C(O)(CCc1ccc(Cl)cc1)Cn1cncn1 (stereo not given),inactive
11,CCCCC#N,inactive
12,C=CCO,inactive
13,[C-]1=CC=CC1.[C-]1=CC=CC1.[Cl-].[Cl-].[Ti+4],inactive
14,Oc1c(Cl)cccc1Cl,inactive
15,BrCCc1ccccc1,inactive
16,CCCBr,inactive
17,Cc1cnc[nH]1,inactive
18,CC(=O)CCC(C)=O,inactive
19,Brc1cccc(-c2ccccc2)c1,inactive
20,Oc1cc(Cl)c(Cl)c(Cl)c1Cl,inactive

row,Structure (SMILES),outcome
1,Nn1cnnc1,inactive
2,Nc1cc(Cl)cc(C(=O)O)c1Cl,inactive
3,O=[N+]([O-])c1ccc(O)c([N+](=O)[O-])c1,inactive
4,C[N+](=O)[O-],inactive
5,CN(C)c1ccc(N(C)C)cc1,inactive
6,Nc1ccc(Cc2ccc(N)cc2)cc1,inactive
7,c1ccc(N=NNc2ccccc2)cc1,inactive
8,O=C(Cl)c1ccccc1F,inactive
9,O=[N+]([O-])c1ccccc1CCl,inactive
10,C=C(Cl)CCl,inactive
11,CC(Cl)CCl (stereo not given),inactive
12,ClCC(Br)CBr (stereo not given),inactive
13,N#CC(Br)Br,inactive
14,O=C(O)C(Br)CBr (stereo not given),inactive
15,C=CC(=O)OC,inactive
16,Cc1ccc(N)cc1N,inactive
17,N#CCBr,inactive
18,CCSC(=O)N1CCCCCC1,inactive
19,O=Cc1ccc2c(c1)OCO2,inactive
20,N#CC(Cl)(Cl)Cl,inactive
